Each structure is given as a SMILES string. Unmarked numbers belong to inactive results. Results filed as inconclusive are left out. Activity calls are given as the source filed them. Unless noted, calls come from the whole dose curve; as a rule, active = well fitted curve in the direction sought with a large enough effect; inconclusive = small, poorly fitted or top-dose-only effect, or another doubt; inactive = no such curve, though single readings can be large; an effect the other way counts as inactive or inconclusive. Some results are limits rather than exact numbers.

The target in assay [1] is Cytochrome P450 3A4 (Homo sapiens) (UniProt P08684). The assay is described as follows: qHTS Assay for Activators of Cytochrome P450 3A4 (AID 885). Note: nearly all actives have a fitted effect of over 65% in size. The method in brief: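 Activators are scored by enhanced luminescence from CYP3A4 conversion of luciferin-PPXE (25uM, equal to KM) to luciferin, after 60 min at RT with an NADPH-regenerating system.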
Sequence of Cytochrome P450 3A4 (Homo sapiens) (P08684 whole entry, looked up): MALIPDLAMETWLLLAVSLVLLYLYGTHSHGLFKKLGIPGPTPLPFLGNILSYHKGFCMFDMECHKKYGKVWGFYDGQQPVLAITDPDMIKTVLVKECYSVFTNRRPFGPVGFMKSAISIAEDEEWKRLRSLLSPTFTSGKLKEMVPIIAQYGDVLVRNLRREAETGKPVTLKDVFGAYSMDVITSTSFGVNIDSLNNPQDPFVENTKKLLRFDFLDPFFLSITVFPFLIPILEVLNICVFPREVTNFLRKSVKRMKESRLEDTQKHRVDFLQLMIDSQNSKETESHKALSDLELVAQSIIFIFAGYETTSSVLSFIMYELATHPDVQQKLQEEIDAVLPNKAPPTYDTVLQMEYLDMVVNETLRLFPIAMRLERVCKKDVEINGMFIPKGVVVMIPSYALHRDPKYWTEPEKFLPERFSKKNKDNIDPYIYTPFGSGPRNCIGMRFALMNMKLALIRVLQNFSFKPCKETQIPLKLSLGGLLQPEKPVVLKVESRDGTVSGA
A general note: In qHTS, concentration-response curves come from the screen itself.

A short description of assay [2]: Confirmation and Secondary Assay for Modulators of Hemoglobin Beta Chain Splicing at IVS2 654 locus (AID 910).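 Note: per-well total GFP intensity by laser scanning cytometry after 2-day treatment; % of control where 0% means no effect.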 The procedure, abridged:
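HeLa cells stably carrying EGFP interrupted by mutant beta-globin IVS2-654 intron (CMV-driven) were treated with compound for 2 days at 37C; corrected splicing was scored as total peak GFP intensity per well (488 nm excitation, 500-520 nm emission).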

The nature of assay [3]: Confirmation and Secondary Assay for Modulators of Hemoglobin Beta Chain Splicing at IVS2 705 locus (AID 930).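 Note: HeLa cells stably expressing the EGFP-705 splicing reporter; GFP fluorescence per well restored by corrected splicing of the IVS2-705 intron in EGFP; % of control where 0% means no effect.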 The procedure, abridged:
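Per-well GFP, captured at 1 x 8 µm resolution with 488 nm excitation, served as the read-out for HeLa EGFP-705 cells incubated 2 days with test compound versus DMSO.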

Assay [4] addresses Rap guanine nucleotide exchange factor 3 (Homo sapiens) (UniProt O95398). The experiment in a line: Confirmatory qHTS for antagonist of cAMP-regulated guanine nucleotide exchange factor 3 (EPAC1) (AID 1645880).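 Note: plate controls were DMSO only for no effect and full effect of the ATA control for full effect; nearly all actives have a fitted effect of over 55% in size.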 As to conditions: EPAC1 Rap1B-BODIPY-GDP exchange, fluorescence; activity, negative = inhibition: at 115 µM (top of the series). The method in brief: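 Released BODIPY-GDP fluoresces less than Rap1-bound BODIPY-GDP; the signal is followed at 480/540 nm at 5-min intervals over 30 min, after 5 min at room temperature. Reactions contain 100 nM EPAC1, 250 nM RAP1B-BODIPY-GDP and 50 uM GDP; results are normalized to ATA and DMSO.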

Assay [5] has the same target. The assay is described as follows: Confirmatory qHTS for agonist of cAMP-regulated guanine nucleotide exchange factor 3 (EPAC1) (AID 1645881).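 Note: EPAC1 catalysed release of BODIPY-GDP from Rap1B seen as fluorescence loss; 100% = effect of cAMP agonist control; nearly all actives have a fitted effect of over 75% in size.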
The target of assay [6] is Rap guanine nucleotide exchange factor 4 (Homo sapiens) (UniProt Q8WZA2). The assay is described as follows: Confirmatory qHTS for agonist of cAMP-regulated guanine nucleotide exchange factor 4 (EPAC2) (AID 1645884).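 Note: nucleotide exchange releases bodipy-GDP from Rap1 and this lowers its fluorescence; % is set by controls: 0 for no effect and ±100 for the full control effect; nearly all actives have a fitted effect of over 65% in size.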
For assay [7] the target is unchanged. The assay is described as follows: Confirmatory qHTS for antagonist of cAMP-regulated guanine nucleotide exchange factor 4 (EPAC2) (AID 1645885). Note: nearly all actives have a fitted effect of over 25% in size. Note: potency is the fitted concentration of half-maximal effect.
In assay [8] the target is Rap guanine nucleotide exchange factor 3 (Homo sapiens) (UniProt O95398). The assay is described as follows: Counterscreen qHTS for antagonist of cAMP-regulated guanine nucleotide exchange factor 3 (EPAC1) (AID 1645888). Note: % of control where 0% means no effect. The procedure, abridged: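 Measured: fluorescence of BODIPY-GDP bound to Rap1B, which falls as exchange proceeds. Conditions include 50 uM competing GDP, 5 and 30 min reads, and a later cAMP challenge for antagonist detection.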
Sequence of Rap guanine nucleotide exchange factor 3 (Homo sapiens) (O95398 whole entry, looked up): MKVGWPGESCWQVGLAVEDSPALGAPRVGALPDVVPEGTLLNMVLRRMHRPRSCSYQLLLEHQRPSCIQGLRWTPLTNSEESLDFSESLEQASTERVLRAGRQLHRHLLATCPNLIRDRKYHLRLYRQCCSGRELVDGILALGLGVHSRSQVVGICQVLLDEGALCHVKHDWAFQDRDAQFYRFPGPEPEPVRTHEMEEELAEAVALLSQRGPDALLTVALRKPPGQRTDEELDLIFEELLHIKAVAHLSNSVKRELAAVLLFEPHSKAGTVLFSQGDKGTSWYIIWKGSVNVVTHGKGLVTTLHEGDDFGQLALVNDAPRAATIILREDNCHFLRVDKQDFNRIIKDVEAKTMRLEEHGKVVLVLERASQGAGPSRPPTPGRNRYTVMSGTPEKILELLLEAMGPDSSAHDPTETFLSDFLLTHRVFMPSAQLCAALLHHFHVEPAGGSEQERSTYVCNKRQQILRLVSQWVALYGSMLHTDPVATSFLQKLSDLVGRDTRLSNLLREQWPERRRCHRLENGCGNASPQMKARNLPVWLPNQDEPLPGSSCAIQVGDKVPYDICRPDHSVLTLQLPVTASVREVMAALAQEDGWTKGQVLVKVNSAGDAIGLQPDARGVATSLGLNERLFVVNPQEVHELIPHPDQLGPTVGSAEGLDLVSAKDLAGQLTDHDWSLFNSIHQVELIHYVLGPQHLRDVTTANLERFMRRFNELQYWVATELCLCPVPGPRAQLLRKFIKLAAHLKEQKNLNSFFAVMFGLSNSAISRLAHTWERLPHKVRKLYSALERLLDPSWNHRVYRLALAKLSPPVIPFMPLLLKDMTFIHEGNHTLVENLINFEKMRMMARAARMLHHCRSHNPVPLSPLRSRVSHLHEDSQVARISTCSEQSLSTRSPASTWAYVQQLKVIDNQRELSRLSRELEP
(In general: A counterscreen serves to expose hits that act by an unwanted route or on another target.)

A short description of assay [9]: AP1 Signaling Pathway (AID 357; active = well fitted curve in either direction with a large enough effect, not every such curve was filed as active; note: % is set by controls: 0 for no effect and ±100 for the full control effect). The conditions noted are these: ME-180 AP-1-bla reporter, EGF-induced, beta-lactamase ratio, 5 h; at 7.69 µM (top of the series) unless noted. The procedure, abridged: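 AP-1-bla ME-180 cells with beta-lactamase reporter under AP-1 response element, stimulated with EC50 EGF; compounds titrated, 5 hours at 37 degrees Celsius. CCF4 read at 460/530 nm ratio; positive and negative modulators judged by AC50.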

The nature of assay [10]: NFAT Signaling Pathway (AID 444; active = well fitted curve in either direction with a large enough effect, not every such curve was filed as active;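 note: carbachol stimulus at about its EC50 of 1 µM final; % is set by controls: 0 for no effect and ±100 for the full control effect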). As to conditions: Jurkat NFAT-bla M1, carbachol, beta-lactamase ratio, 5 h; at 7.69 µM (top of the series) unless noted. The procedure, abridged: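 Jurkat cells carrying an NFAT-driven β-lactamase reporter and co-transfected muscarinic M1 receptor were treated with compound plus carbachol (1 uM final, an EC50 level) for 5 h at 37 °C. CCF4 loading followed for 1 h at RT; 460/530 nm ratio gave %activity.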

The nature of assay [11]: Stat Signaling Pathway (AID 446; active = well fitted curve in either direction with a large enough effect, not every such curve was filed as active;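 note: ME-180 cervical cancer cells given 40 pM IL-6 alongside compound; SIE-controlled beta-lactamase reporter measured as 460/530 nm FRET emission ratio; % is set by controls: 0 for no effect and ±100 for the full control effect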). The procedure, abridged: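 Emission at 460 and 530 nm (excitation 405 nm) reports SIE-controlled beta-lactamase in ME-180 cells. Cells received compound with 40 pM IL-6 for 5 hrs at 37 C; data scaled between 300 pM IL-6 and 125 nM JAK-inhibitor controls.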
Assay [12] concerns the target Glucocorticoid receptor (Homo sapiens) (UniProt P04150). The experiment in a line: GR-GFP Redistribution (AID 450;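 active = compounds whose dose series gives a full or clear partial fitted curve of increased nuclear translocation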; note: potency is the fitted concentration of half-maximal effect). As to conditions: U2OS GR-GFP nuclear translocation, laser cytometry, 2 h.
Assay [13] shares this target. The experiment in a line: GR-EFC Redistribution (AID 451; calls by dose curve; note: potency is the fitted concentration of half-maximal effect). As to conditions: CHO-K1 GR-EFC translocation, beta-gal luminescence, 2 h. The procedure, abridged: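 CHO-K1 cells stably expressing nuclear-localized β-gal enzyme acceptor and GR fused C-terminally to the enzyme donor fragment; ligand-driven nuclear translocation restores β-gal by complementation. Compounds titrated up to 46 uM final, 2 h at 37 °C; luminescence read.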

For assay [14], the target named is Cytochrome P450 3A4 (Homo sapiens) (UniProt P08684). The assay is described as follows: qHTS Assay for Inhibitors and Substrates of Cytochrome P450 3A4 (AID 884). Note: potency is the fitted concentration of half-maximal effect; nearly all actives have a fitted effect of over 50% in size. The procedure, abridged: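 Luminescent readout of luciferin produced by CYP3A4 (20 nM) dealkylation of Luciferin-PPXE, 25 uM (its KM). NADPH-driven reaction ran 60 min at RT after 10 min compound preincubation; data scaled to 57 uM ketoconazole as 100% inhibition.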

Assay [15] has as its target Cytochrome P450 2D6 (Homo sapiens) (UniProt P10635). The assay is described as follows: qHTS Assay for Inhibitors and Substrates of Cytochrome P450 2D6 (AID 891). Note: potency is the fitted concentration of half-maximal effect; nearly all actives have a fitted effect of over 60% in size. The procedure, abridged: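 Luminescent read-out of luciferin formed by 5 nM human CYP2D6 demethylating 30 uM Luciferin-ME EGE (Km level) over 60 min at room temperature after NADPH regeneration addition. Data normalized to full inhibition by 1.43 uM quinidine.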

In assay [16] the target is Cytochrome P450 2C19 (Homo sapiens) (UniProt P33261). The experiment in a line: qHTS Assay for Inhibitors and Substrates of Cytochrome P450 2C19 (AID 899). Note: potency is the fitted concentration of half-maximal effect; nearly all actives have a fitted effect of over 60% in size. The procedure, abridged:
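In 50mM KPO4, the reaction held 5nM enzyme and KM-level (10uM) Luciferin-H EGE; it ran 60 min at 37C after NADPH regeneration and a 10 min compound preincubation. Luminescence values were scaled to 57uM ketoconazole as complete inhibition.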

For assay [17], the target named is Dual specificity protein kinase CLK4 (Homo sapiens) (UniProt Q9HAZ1). The experiment in a line: qHTS Assay for Inhibitors of CDC-like Kinase 4 (Kinase-Glo Assay) (AID 1770). Note: nearly all actives have a fitted effect of over 65% in size. Note: potency is the fitted concentration of half-maximal effect. The procedure, abridged: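 Clk4 25 nM, RS peptide 100 uM, ATP 1 uM, pH 7.5 Tris, 10 mM MgCl2, 2.5 mM DTT; 4.5 h RT; ATP depletion read by Kinase-Glo luminescence.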
Sequence of Dual specificity protein kinase CLK4 (Homo sapiens) (Q9HAZ1 whole entry, looked up): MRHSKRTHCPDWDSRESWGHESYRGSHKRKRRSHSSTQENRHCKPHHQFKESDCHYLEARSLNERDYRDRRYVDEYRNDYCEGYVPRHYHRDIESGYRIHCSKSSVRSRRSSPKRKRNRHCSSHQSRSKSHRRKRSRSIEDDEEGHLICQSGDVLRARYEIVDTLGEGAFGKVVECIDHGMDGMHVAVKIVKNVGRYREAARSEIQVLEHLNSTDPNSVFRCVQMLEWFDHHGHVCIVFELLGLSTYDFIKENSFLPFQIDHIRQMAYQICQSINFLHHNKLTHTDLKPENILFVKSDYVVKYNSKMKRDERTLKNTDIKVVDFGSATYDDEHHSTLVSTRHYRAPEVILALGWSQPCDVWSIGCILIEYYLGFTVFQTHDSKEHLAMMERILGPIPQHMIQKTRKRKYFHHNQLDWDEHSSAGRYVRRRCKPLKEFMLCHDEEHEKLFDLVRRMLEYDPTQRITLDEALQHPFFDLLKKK
Assay [18] has the same target. The experiment in a line: qHTS Assay for Inhibitors of CDC-like Kinase 4 (ADP-Glo Assay) (AID 1771). Note: nearly all actives have a fitted effect of over 70% in size. Note: potency is the fitted concentration of half-maximal effect. The procedure, abridged:
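In this ADP-Glo format, 1 uM ATP and 100 uM RS peptide served as substrates for 25 nM Clk4 in Mg2+/EGTA/DTT/Triton buffer; reactions ran 1 hr at room temperature before luminescent ADP quantification.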

Assay [19] has the same target. The assay is described as follows: qHTS Assay for Inhibitors of CDC-like Kinase 4 (ADP-FP Assay) (AID 1795). Note: nearly all actives have a fitted effect of over 60% in size. Note: potency is the fitted concentration of half-maximal effect. The procedure, abridged: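 Kinase activity was followed as ADP output, converted from fluorescence polarization with a calibration curve. Reactions ran one hour at low ATP (1 uM) with RS peptide substrate.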
The target of assay [20] is Ubiquitin carboxyl-terminal hydrolase 1 (Homo sapiens) (UniProt O94782). The assay is described as follows: Inhibitors of USP1/UAF1: Pilot qHTS (AID 504865).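 Note: rhodamine fluorescence freed from ubiquitin-rhodamine substrate followed over time; top concentration of the series differs between compounds; % is set by controls: 0 for no effect and ±100 for the full control effect; nearly all actives have a fitted effect of over 35% in size.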 The method in brief: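 Enzyme-free wells gave the negative control, while test wells held 1nM USP1/UAF1 preincubated with compound for 15 min at room temperature. Ub-Rho at 150nM final started the reaction, and fluorescence at 480/540 nm was recorded kinetically.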
Sequence of Ubiquitin carboxyl-terminal hydrolase 1 (Homo sapiens) (O94782 whole entry, looked up): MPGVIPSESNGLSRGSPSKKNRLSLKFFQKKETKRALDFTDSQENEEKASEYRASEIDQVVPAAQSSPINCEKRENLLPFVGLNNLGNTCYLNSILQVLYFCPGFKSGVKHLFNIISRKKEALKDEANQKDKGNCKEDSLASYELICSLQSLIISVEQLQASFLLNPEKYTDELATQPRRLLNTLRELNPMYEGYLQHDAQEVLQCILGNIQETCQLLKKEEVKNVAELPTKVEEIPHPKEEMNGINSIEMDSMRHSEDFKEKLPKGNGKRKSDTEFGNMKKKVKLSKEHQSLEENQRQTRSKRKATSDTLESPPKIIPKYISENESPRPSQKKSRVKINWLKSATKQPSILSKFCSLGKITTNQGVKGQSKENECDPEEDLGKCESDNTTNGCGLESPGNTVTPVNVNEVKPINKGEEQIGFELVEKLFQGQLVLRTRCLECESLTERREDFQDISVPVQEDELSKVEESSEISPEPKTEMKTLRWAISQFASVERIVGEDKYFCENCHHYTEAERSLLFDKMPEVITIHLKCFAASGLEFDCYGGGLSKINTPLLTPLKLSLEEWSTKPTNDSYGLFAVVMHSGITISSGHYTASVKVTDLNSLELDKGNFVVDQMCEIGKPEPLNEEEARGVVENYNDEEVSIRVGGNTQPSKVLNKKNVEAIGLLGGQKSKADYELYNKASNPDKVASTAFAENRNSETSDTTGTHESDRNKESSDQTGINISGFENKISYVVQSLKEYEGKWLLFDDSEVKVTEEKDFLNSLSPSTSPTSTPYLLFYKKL

In assay [21] the target is Lysosomal acid glucosylceramidase (Homo sapiens) (UniProt P04062). The experiment in a line: Glucocerebrosidase-p2 (AID 348; in the data active = potency below about 10 µM; note: potency is the fitted concentration of half-maximal effect). The conditions noted are these: purified GBA, blue fluorogenic substrate, 40 min. The procedure, abridged: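 Normal human glucocerebrosidase (0.2 nM) with blue fluorogenic substrate (80 uM final) in citrate/phosphate pH 5.9 with 10mM sodium taurocholate, 0.01% tween-20; 40 min RT, NaOH/glycine stop; fluorescence Ex 365/Em 440; AC50 from a titration from 0.6 nM upwards.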
Sequence of Lysosomal acid glucosylceramidase (Homo sapiens) (P04062 whole entry, looked up): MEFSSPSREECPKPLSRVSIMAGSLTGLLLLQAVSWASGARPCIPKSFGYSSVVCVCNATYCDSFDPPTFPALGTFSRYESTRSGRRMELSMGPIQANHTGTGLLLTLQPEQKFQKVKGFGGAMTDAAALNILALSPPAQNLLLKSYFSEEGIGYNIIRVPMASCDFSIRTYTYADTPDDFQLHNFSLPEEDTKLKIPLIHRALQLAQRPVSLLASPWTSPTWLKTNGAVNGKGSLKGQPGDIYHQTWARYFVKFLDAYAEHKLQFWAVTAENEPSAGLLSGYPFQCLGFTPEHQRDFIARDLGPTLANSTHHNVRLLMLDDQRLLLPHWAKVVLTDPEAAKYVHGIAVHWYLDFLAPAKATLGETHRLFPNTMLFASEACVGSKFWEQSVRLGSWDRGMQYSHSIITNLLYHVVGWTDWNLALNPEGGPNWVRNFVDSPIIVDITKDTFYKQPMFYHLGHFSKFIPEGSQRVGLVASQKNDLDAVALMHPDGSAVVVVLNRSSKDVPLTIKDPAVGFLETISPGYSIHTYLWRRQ

Assay [22] deals with Cytochrome P450 1A2 (Homo sapiens) (UniProt P05177). The assay is described as follows: p450-cyp1a2 (AID 410; calls by dose curve; note: potency is the fitted concentration of half-maximal effect). The procedure, abridged: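 Read-out is luminescence from luciferin produced by CYP1A2 demethylation of Luciferin-ME (100uM, at Km). Detection reagent stopped the 60 min NADPH-dependent reaction; signals were normalized to 57 uM furafylline.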
The target in assay [23] is Mitogen-activated protein kinase 10 (Mus musculus) (UniProt Q61831). The experiment in a line: JNK3 AlphaScreen Assay (AID 530; active = well fitted curve in either direction with a large enough effect, not every such curve was filed as active;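 note: kinase came from lysate of stimulated human HepG2 cells; signal reports phosphorylation of biotinylated GST-cJun 1-79 at Ser73 with 10 µM ATP; % is set by controls: 0 for no effect and ±100 for the full control effect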). The method in brief: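 Biotinylated GST-cJun(1-79) served as substrate for JNK3 in HepG2 lysates stimulated with IL-1beta and TNF-alpha. ATP was 10 uM final, pH 7.6. Ser73 phosphorylation was quantified by AlphaScreen (680 nm excitation).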
For orientation: Alpha assays give light when donor and acceptor beads are brought close together.

For assay [24], the target named is 3',5'-cyclic-AMP phosphodiesterase 4B (Homo sapiens) (UniProt Q07343). The assay is described as follows: qHTS Assay for Inhibitors of PDE-IV (AID 607; active = well fitted activation curve with a large enough effect in the main read-out, with a control signal flat, not every such curve was filed as active; note: % of control where 0% means no effect). The procedure, abridged: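 The readout is membrane depolarisation from a cAMP-sensing CNG channel, detected with a potential dye at ex 535/em 590. Cells were HEK293-derived (endogenous PDE-IV) at 1000 cells/well, titrated up to 22.9 uM final.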
Sequence of 3',5'-cyclic-AMP phosphodiesterase 4B (Homo sapiens) (Q07343 whole entry, looked up): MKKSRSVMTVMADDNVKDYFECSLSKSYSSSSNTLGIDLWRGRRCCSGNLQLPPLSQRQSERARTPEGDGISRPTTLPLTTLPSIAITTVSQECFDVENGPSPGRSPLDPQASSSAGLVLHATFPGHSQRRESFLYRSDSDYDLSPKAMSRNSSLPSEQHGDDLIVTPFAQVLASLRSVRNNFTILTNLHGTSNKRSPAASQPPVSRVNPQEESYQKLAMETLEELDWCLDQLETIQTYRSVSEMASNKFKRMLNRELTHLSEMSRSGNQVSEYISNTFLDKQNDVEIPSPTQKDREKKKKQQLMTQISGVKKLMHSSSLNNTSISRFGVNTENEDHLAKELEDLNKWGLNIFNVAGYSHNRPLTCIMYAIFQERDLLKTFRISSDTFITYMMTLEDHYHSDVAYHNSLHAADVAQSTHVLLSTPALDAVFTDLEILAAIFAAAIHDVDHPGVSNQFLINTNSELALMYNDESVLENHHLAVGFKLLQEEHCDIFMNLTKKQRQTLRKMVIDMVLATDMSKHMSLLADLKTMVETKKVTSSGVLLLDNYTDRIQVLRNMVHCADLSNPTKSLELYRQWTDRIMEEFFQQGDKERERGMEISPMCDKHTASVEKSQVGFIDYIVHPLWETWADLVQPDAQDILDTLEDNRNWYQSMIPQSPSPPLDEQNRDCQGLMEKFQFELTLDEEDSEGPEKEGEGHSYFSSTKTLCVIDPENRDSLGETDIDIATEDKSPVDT

Assay [25] in a line: qHTS Assay for Identification of Small Molecule Agonists for Hypoxia Response Element Signaling Pathway (AID 914; active = well fitted activation curve with a large enough effect in the signal ratio, with a control signal flat, not every such curve was filed as active; the % refers to the signal ratio; note: potency is the fitted concentration of half-maximal effect). As to conditions: ME-180 (cervical carcinoma) HRE-bla reporter, beta-lactamase ratio, CoCl2, 17 h; activation: stronger effect = higher value. The procedure, abridged:
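In Opti-MEM containing 0.5% dialyzed FBS and 10 mM HEPES, ME-180 HRE-bla cells received a compound titration and EC50 CoCl2. They were incubated 17 hours, then CCF4-loaded 2.5 hours at room temperature before ratio reading.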

Sequence of Glucocorticoid receptor (Homo sapiens) (P04150 whole entry, looked up, the tested form may be a part): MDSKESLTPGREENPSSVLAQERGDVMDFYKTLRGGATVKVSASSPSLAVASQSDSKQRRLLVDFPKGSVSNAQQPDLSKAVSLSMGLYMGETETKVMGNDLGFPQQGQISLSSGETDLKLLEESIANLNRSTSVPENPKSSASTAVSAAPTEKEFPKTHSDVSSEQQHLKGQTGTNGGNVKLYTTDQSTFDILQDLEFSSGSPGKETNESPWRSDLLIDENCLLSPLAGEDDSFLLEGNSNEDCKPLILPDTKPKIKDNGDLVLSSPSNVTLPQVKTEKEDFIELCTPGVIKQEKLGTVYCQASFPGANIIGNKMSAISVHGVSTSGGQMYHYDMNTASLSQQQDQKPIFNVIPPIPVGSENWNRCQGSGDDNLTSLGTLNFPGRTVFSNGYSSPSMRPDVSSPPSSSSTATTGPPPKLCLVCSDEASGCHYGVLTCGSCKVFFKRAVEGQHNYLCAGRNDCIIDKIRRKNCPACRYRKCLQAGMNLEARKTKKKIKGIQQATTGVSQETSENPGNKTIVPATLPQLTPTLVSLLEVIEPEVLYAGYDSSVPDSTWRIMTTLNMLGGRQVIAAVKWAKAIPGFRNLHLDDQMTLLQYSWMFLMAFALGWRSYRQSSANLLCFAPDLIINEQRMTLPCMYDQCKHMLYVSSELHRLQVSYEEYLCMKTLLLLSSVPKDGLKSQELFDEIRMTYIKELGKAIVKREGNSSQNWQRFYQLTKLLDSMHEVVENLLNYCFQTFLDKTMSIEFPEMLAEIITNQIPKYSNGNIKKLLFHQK

Turning to `COc1ccc2c(=O)c(OC)c(-c3ccccc3)oc2c1`, in [1], the outcome was inactive. The Potency result in assay [2], in assay [3], in assay [4], in [5] and in assay [6] was “inactive” in each case. Besides, in [7], the Potency is 13.9 µM (active).
For the compound `CCOc1ccc(-n2c(SCC(=O)Nc3ccc(F)cc3)nc3c([nH]c4ccccc43)c2=O)cc1`, the Potency result in assay [4], in assay [5], in [6] and in [8] was “inactive” each time.
On to `COc1cccc(-c2cncnc2NCc2ccccc2OC)c1`, for which the results for the activity change, negative = inhibition in [9] and in [10] were -3.02% and 6.93%, respectively. For the same compound, the result in assay [11] and in assay [1] was inactive. Further, the Potency in assay [12] is over 46 µM; in [13], over 46 µM; in [14], 0.501 µM (active); in assay [15], 7.94 µM (active); in assay [16], 2 µM (active); in assay [17] it was 14.1 µM (active). In addition, the Potency was 15.8 µM (active) in [18], 14.1 µM (active) in assay [19] and 44.1 µM (active) in [7]. Also, the Potency entry in assay [20], in assay [4], in assay [5] and in [6] was “inactive” each time.
With `COC(=O)[C@@]1(C)CCC[C@@]2(C)c3ccc(O)c(C(C)C)c3CCC21` (stereo partly specified), the Potency in assay [14] was 31.6 µM (active). Also, the Potency result in assay [2], in assay [3], in [4], in assay [5], in assay [6] and in assay [7] was “inactive” in each case.
In the case of `COc1ccc(Oc2ncc3nc(CCc4ccccc4)c(=O)n(CCC#N)c3n2)cc1`, the Potency in assay [21] was over 11.4 µM; in assay [22], 6.31 µM (active); in assay [12], over 9.22 µM; in assay [13], over 46 µM. The activity change, negative = inhibition in assay [10] is 3.1%. In assay [11], the outcome was inactive. For the same compound, the Potency entry in [23], in [24], in assay [4], in [5], in assay [6] and in [7] was “inactive” in each case.
For `CN1CCN(c2ncc3nc(-c4cccs4)c(=O)n(CCc4ccccc4)c3n2)CC1`, the Potency in assay [21] is over 11.4 µM; in assay [22], 2.51 µM (active); in [12] it was over 9.22 µM; in assay [13], over 46 µM; in assay [25], 3.16 µM (active). In addition, the Potency entry in assay [24], in assay [18], in assay [19], in [20], in [4] and in [5] was “inactive” in each case. The Potency entry in assay [6] and in assay [7] was “inactive” throughout.
For `COc1cccc(Cn2c(=O)c(CCc3ccccc3)nc3cnc(N4CCN(C)CC4)nc32)c1`, the Potency was over 11.4 µM in assay [21], over 9.22 µM in assay [12], over 46 µM in assay [13] and 7.94 µM (active) in [16]. The activity change, negative = inhibition was -3.73% in assay [9] and 8.33% in assay [10]. In addition, the Potency entry in assay [23], in assay [24], in assay [17], in assay [18], in [19] and in assay [20] was “inactive” each time. Also, the Potency entry in [4], in assay [5], in assay [6] and in assay [7] was “inactive” each time.

The values are drawn from PubChem BioAssay (NCATS).
